SMILES strings stand for the structures.

Two molecules from ChEMBL document CHEMBL1961873, “Compounds: GSK PKIS; Assays: Nanosyn kinase panel” (2012) can be followed below.

Assay [1] has as its target T1, Inhibitor of nuclear factor kappa-B kinase subunit epsilon (Homo sapiens) (UniProt Q14164).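 Note: reported values are averaged percent inhibition figures against human IKKε.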
T1 sequence (whole entry): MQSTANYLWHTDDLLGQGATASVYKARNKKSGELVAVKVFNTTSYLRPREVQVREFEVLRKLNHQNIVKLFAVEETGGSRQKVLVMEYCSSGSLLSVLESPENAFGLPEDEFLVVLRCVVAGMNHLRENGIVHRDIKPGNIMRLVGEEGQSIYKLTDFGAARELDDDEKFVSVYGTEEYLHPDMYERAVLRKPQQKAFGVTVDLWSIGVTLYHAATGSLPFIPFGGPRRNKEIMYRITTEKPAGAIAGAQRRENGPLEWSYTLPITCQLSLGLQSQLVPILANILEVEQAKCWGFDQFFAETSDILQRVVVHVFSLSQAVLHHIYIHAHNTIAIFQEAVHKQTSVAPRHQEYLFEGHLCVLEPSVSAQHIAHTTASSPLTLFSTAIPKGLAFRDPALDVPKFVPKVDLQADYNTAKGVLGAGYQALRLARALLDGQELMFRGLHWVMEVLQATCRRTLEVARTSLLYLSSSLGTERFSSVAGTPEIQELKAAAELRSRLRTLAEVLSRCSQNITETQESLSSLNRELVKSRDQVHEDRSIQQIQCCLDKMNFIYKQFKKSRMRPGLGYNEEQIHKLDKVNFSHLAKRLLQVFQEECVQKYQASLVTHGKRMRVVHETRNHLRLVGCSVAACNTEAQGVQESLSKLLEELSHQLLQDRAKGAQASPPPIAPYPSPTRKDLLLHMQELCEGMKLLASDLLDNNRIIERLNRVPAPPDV
Conditions: at 1 µM.

In assay [2] the target is T2, Serine/threonine-protein kinase Nek1 (Homo sapiens) (UniProt Q96PY6).
T2 sequence (whole entry): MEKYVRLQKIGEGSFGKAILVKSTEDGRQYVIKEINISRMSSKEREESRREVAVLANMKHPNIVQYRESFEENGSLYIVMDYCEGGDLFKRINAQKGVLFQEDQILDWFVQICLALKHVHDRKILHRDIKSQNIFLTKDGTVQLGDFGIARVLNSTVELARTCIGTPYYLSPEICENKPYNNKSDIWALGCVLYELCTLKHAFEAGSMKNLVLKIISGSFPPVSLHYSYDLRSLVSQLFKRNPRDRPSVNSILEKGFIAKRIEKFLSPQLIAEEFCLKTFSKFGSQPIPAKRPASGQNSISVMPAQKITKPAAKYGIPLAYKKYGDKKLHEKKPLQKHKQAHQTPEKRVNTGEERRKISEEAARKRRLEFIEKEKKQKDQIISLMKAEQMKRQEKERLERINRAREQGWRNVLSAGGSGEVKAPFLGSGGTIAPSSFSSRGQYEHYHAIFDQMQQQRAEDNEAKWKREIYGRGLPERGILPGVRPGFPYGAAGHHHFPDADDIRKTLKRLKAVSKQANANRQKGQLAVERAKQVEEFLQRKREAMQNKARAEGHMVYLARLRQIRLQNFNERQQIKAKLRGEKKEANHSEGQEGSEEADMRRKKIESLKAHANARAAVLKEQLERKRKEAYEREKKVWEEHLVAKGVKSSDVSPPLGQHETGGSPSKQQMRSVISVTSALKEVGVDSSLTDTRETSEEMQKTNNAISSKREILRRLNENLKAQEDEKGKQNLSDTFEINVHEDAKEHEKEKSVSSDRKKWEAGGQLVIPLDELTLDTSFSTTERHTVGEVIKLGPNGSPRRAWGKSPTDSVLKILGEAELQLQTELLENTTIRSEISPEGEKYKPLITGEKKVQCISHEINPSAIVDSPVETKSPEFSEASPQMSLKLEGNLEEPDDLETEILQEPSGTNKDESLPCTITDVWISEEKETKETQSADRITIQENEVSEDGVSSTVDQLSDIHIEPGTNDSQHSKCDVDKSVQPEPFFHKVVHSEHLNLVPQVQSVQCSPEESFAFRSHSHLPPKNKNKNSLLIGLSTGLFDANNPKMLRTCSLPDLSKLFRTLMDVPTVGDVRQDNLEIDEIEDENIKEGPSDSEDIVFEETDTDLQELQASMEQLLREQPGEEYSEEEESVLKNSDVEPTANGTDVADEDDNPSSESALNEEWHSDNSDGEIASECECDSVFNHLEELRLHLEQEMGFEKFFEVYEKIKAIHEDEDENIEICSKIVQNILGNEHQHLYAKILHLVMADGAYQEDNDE
Conditions: at 0.1 µM.

Assay [3] addresses T2, Serine/threonine-protein kinase Nek1 (Homo sapiens). Conditions: at 1 µM.
In assay [4] the target is T3, Serine/threonine-protein kinase Nek2 (Homo sapiens) (UniProt P51955).
T3 sequence (whole entry): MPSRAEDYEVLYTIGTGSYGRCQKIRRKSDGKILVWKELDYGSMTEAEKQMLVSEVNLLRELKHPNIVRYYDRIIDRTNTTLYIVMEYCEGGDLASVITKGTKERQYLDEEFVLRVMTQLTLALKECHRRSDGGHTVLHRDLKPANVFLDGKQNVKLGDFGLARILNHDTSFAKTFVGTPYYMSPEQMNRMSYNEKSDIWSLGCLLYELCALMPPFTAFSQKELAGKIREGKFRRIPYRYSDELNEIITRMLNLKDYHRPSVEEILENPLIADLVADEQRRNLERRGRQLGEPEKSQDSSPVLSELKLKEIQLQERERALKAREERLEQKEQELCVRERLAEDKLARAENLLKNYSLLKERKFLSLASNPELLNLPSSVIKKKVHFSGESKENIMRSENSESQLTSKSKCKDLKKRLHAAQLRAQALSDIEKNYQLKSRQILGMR
As to conditions: at 0.1 µM.

In assay [5] the target is T3, Serine/threonine-protein kinase Nek2 (Homo sapiens). Conditions: at 1 µM.
For assay [6], the target named is Serine/threonine-protein kinase Nek6 (Homo sapiens) (UniProt Q9HC98). As to conditions: at 0.1 µM.
Chain of Serine/threonine-protein kinase Nek6 (Homo sapiens) (Q9HC98 whole entry): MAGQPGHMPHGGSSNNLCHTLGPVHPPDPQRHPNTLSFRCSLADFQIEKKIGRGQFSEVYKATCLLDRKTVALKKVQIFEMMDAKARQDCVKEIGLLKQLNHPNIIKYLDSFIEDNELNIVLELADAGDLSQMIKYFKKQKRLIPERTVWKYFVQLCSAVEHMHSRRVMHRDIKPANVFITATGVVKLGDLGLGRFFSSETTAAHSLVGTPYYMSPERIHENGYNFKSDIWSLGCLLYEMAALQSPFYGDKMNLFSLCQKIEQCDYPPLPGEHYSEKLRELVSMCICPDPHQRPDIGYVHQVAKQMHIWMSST
Assay [7] shares this target. Conditions: at 1 µM.
Assay [8] addresses Serine/threonine-protein kinase Nek7 (Homo sapiens) (UniProt Q8TDX7). Conditions: at 0.1 µM.
For assay [9] the target is unchanged. Conditions: at 1 µM.
For assay [10], the target named is T4, Serine/threonine-protein kinase Nek9 (Homo sapiens) (UniProt Q8TD19).
T4 sequence (whole entry): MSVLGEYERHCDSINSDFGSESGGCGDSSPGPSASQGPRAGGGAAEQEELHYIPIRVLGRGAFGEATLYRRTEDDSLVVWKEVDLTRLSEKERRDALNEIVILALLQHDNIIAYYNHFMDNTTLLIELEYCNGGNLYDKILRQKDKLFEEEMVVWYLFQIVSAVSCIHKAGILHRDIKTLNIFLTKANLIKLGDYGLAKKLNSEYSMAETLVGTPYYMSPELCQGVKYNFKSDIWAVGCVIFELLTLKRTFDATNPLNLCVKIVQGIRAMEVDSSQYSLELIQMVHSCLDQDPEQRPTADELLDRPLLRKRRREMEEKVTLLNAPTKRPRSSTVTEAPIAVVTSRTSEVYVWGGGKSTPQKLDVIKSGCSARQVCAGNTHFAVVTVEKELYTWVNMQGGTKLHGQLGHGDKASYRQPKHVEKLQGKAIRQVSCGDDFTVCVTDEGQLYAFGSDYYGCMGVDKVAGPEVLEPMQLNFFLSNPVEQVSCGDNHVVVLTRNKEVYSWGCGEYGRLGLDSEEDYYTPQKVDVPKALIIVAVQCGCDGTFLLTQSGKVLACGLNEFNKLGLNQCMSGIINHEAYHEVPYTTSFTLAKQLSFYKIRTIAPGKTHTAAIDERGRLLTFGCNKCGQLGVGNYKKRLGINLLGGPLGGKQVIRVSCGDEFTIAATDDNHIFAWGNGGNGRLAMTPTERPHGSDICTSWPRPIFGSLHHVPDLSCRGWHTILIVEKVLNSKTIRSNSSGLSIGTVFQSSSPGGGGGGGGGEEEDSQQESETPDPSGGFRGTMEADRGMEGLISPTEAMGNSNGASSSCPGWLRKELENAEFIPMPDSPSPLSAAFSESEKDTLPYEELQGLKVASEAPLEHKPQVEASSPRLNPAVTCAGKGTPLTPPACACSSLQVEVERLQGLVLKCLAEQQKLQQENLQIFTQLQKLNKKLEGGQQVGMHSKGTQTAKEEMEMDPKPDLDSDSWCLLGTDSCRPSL
Conditions: at 0.1 µM.

The target in assay [11] is T4, Serine/threonine-protein kinase Nek9 (Homo sapiens). As to conditions: at 1 µM.
Assay [12] has as its target Serine/threonine-protein kinase PLK1 (Homo sapiens) (UniProt P53350). As to conditions: at 0.1 µM.
The target is the same in assay [13]. Conditions: at 1 µM.
The target in assay [14] is T5, Dual specificity protein kinase TTK (Homo sapiens) (UniProt P33981).
T5 sequence (whole entry): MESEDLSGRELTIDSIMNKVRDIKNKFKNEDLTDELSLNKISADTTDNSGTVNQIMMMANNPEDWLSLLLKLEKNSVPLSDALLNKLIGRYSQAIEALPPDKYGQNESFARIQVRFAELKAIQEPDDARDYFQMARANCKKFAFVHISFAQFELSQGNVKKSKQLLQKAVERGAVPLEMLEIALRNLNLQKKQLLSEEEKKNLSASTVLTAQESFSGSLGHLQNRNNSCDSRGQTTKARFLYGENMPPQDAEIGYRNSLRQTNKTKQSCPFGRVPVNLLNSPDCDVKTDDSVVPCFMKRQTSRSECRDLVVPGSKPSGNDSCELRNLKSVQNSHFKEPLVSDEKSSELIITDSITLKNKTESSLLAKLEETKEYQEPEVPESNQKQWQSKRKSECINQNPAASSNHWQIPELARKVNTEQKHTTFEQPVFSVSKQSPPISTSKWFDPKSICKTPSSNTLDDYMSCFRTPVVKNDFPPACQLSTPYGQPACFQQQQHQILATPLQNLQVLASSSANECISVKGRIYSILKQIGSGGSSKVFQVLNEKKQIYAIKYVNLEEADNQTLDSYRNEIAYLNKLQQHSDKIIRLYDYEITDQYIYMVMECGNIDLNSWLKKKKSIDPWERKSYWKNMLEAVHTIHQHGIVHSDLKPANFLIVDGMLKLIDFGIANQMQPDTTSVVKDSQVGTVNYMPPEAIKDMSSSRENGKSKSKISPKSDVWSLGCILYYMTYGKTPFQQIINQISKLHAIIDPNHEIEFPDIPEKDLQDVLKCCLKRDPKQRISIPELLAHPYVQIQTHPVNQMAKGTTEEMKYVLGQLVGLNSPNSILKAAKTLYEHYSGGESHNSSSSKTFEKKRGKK
Conditions: at 0.1 µM.

Assay [15] concerns T6, Receptor-type tyrosine-protein kinase FLT3 (Homo sapiens), P36888 [D835Y].
T6 sequence (whole entry): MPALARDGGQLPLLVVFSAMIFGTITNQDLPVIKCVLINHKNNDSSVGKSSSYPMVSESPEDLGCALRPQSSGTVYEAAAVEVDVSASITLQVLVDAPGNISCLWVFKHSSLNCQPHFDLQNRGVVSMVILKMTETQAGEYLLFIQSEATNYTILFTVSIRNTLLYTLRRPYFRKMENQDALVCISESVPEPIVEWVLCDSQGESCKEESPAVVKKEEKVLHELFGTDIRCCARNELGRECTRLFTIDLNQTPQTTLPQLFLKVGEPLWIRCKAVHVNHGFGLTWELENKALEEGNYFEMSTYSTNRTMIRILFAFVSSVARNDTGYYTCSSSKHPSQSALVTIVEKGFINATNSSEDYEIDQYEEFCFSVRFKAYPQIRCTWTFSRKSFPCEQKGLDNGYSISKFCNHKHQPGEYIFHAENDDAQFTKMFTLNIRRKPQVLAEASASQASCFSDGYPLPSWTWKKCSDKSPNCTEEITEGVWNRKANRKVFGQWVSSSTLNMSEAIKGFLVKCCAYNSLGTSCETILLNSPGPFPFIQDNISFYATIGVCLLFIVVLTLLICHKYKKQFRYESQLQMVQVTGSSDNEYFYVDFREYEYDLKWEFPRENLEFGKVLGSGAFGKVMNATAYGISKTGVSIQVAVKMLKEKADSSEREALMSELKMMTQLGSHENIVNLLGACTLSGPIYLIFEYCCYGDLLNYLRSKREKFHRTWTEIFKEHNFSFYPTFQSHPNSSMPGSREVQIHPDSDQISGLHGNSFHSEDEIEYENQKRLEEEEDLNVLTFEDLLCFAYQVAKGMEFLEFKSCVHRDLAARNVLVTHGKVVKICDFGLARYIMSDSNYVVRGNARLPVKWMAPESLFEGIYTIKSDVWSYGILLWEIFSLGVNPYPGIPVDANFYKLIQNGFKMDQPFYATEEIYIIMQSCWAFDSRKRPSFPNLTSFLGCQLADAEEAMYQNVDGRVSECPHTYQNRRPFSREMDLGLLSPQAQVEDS
As to conditions: at 1 µM.

For assay [16], the target named is Vascular endothelial growth factor receptor 3 (Homo sapiens) (UniProt P35916). As to conditions: at 0.1 µM.
Chain of Vascular endothelial growth factor receptor 3 (Homo sapiens) (P35916 whole entry): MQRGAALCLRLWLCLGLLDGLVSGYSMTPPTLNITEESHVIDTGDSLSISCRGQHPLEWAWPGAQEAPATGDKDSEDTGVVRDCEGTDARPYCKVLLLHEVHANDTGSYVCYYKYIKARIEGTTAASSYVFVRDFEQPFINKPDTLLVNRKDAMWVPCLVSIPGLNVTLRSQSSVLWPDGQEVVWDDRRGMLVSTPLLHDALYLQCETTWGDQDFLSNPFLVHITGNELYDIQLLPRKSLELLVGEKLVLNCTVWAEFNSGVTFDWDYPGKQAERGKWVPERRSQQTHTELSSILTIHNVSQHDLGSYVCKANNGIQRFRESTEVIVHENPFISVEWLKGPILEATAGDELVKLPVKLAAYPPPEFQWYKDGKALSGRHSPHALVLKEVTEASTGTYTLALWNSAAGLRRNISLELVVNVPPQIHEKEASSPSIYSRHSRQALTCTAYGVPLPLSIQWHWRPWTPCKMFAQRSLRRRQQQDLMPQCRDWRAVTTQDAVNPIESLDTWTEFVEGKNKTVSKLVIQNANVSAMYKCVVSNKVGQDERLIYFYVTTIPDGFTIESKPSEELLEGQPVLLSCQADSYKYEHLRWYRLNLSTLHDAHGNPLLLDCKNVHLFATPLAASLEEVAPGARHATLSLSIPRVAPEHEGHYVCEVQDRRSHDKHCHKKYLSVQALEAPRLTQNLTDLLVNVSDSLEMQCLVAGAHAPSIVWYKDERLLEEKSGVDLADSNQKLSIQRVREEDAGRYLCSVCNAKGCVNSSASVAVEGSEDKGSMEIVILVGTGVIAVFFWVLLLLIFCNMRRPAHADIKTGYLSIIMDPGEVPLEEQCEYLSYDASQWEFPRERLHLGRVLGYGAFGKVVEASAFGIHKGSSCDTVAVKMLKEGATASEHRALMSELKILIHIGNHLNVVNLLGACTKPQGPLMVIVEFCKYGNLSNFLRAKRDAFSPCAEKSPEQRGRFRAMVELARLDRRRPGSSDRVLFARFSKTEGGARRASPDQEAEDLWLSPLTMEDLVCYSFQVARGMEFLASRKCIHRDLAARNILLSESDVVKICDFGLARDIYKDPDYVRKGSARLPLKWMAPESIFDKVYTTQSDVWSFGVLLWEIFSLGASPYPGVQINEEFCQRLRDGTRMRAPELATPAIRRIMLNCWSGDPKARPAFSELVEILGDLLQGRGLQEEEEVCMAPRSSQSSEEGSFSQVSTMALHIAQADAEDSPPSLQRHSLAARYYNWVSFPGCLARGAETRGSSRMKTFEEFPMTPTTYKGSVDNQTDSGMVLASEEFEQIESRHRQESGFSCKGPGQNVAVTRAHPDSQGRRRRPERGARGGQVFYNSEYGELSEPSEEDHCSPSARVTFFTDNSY
The target is the same in assay [17]. Conditions: at 1 µM.
Assay [18] has as its target Macrophage colony-stimulating factor 1 receptor (Homo sapiens) (UniProt P07333). As to conditions: at 0.1 µM.
Assay [19] has the same target. Conditions: at 1 µM.
For assay [20], the target named is Tyrosine-protein kinase Fyn (Homo sapiens) (UniProt P06241). As to conditions: at 0.1 µM.
Chain of Tyrosine-protein kinase Fyn (Homo sapiens) (P06241 2-537 limits assumed): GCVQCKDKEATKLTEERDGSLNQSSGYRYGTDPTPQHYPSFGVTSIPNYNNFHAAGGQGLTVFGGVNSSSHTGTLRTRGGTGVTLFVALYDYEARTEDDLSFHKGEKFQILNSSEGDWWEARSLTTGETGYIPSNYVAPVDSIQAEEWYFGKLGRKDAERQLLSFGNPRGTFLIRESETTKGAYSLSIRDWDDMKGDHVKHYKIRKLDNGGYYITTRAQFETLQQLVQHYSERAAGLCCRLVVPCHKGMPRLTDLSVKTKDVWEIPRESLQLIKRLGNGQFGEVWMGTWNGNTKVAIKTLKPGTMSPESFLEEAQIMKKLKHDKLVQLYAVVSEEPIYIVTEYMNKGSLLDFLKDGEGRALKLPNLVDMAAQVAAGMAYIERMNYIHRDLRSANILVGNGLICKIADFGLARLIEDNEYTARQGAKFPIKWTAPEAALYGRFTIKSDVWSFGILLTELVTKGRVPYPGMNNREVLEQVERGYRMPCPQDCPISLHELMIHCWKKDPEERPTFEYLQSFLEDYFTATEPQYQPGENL

Chain of Serine/threonine-protein kinase Nek7 (Homo sapiens) (Q8TDX7 whole entry, looked up): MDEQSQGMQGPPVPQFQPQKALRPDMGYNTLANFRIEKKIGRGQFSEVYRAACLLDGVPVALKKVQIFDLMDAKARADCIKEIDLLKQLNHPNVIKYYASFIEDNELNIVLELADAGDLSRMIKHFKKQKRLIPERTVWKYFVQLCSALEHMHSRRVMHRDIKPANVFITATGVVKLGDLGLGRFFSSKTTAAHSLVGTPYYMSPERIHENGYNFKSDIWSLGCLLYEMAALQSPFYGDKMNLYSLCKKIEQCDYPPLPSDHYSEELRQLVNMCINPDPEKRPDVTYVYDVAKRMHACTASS
Chain of Macrophage colony-stimulating factor 1 receptor (Homo sapiens) (P07333 whole entry): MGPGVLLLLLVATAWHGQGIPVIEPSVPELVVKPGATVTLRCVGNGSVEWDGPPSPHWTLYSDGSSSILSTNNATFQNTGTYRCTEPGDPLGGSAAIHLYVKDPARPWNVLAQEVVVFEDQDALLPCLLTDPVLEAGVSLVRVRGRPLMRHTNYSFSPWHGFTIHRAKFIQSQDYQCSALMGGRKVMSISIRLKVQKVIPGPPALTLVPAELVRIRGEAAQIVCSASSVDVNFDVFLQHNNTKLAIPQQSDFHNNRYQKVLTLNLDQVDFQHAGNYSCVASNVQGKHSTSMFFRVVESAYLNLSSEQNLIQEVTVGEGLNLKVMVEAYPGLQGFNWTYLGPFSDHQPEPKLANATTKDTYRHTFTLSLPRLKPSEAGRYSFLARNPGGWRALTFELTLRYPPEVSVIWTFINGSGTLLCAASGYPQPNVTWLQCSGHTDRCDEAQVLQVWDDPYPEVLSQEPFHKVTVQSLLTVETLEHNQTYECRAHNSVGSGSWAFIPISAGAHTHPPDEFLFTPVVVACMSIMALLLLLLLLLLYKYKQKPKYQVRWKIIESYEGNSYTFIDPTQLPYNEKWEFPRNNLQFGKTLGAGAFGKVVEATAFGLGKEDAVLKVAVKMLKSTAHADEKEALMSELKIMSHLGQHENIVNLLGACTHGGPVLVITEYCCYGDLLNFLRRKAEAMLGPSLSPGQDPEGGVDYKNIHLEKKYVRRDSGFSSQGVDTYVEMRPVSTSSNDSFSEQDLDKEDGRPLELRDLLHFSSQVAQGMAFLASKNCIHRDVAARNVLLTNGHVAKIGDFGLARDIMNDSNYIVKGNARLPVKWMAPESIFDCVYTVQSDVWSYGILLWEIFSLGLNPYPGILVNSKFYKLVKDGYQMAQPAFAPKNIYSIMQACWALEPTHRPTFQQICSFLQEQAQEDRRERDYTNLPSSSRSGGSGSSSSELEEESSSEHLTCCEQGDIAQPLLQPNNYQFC
Chain of Serine/threonine-protein kinase PLK1 (Homo sapiens) (P53350 whole entry): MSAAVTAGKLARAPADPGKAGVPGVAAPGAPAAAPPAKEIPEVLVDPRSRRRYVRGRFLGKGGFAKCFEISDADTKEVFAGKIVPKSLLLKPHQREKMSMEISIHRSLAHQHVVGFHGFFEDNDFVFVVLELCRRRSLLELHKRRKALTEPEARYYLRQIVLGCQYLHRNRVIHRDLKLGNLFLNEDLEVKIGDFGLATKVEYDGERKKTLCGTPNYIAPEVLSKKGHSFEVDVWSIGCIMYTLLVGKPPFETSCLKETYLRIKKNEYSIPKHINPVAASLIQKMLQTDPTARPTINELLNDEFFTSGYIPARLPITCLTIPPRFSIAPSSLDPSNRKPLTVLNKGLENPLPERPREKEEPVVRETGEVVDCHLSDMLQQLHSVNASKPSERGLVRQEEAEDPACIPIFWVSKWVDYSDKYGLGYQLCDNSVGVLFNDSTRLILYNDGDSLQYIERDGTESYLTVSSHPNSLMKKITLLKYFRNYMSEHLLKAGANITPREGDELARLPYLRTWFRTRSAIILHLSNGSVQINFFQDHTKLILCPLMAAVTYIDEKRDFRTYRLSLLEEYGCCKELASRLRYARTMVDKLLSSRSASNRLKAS

One may read the inhibition as the change of the read-out against control, counted positive when it falls. In the case of `CC(C)c1ccc2c(c1)NC(=O)/C2=N/Nc1ccc(S(N)(=O)=O)cc1`, the inhibition in assay [1] is -1.41%; in [2], 0.8%; in assay [3] it was -0.15%; in assay [4], 1.08%; in assay [5], 0.29%; in [6], 1.12%. The inhibition in assay [7] was 2.08%; in assay [8], -0.24%; in assay [9], 1.29%; in assay [10], 2.87%; in [11], 4.79%; in assay [12], 2.6%. The inhibition in assay [13] was found to be 1.38%; in assay [14] it was 2.93%; in assay [15] it was 3.33%; in assay [16] it was 1.38%; in assay [17] it was 5.37%; in [18] it was 5.18%. The inhibition in [19] is 34.6%; in assay [20], 2.02%.

Consider `O=C1Nc2ccc(-c3cccnc3)cc2C1=Cc1cc(Br)c(O)c(Br)c1`, for which the inhibition in assay [1] was 92.1%; in assay [2], 2.32%; in assay [3], 0.46%; in assay [4], 4.11%; in assay [5], 2.79%; in assay [6] it was 4.82%. Besides, the inhibition worked out at 0.55% in assay [7]; 5.27% in assay [8]; 4.87% in [9]; 6.61% in assay [10]; 0.27% in [11]; 3.43% in assay [12]. Also, the inhibition was 7.7% in [13]; 6.45% in assay [14]; 13.7% in assay [15]; 2.46% in assay [16]; 4.42% in assay [17]; 4.24% in assay [18]. Further, the inhibition in assay [19] stood at 7.78%; in assay [20] it was 2.17%.
